{
  "source": "PubChem BioAssay (Tox21)",
  "note": "Results filed as inconclusive are left out. Activity calls are given as the source filed them. The call rests on the fitted dose curve; in most records, active means well fitted activation curve with a large enough effect in the repeat runs; inconclusive means weak or mixed curves; inactive means no such curve, though single readings can be large or run the other way. On the % scale 0 is the no-effect control and ±100 the full control effect; potency means the concentration at half of the fitted maximal effect.",
  "data": [
    {"target": "Nuclear receptor subfamily 1 group I member 3 (Homo sapiens) (UniProt Q14994)", "sequence (Q14994 whole entry, looked up)": "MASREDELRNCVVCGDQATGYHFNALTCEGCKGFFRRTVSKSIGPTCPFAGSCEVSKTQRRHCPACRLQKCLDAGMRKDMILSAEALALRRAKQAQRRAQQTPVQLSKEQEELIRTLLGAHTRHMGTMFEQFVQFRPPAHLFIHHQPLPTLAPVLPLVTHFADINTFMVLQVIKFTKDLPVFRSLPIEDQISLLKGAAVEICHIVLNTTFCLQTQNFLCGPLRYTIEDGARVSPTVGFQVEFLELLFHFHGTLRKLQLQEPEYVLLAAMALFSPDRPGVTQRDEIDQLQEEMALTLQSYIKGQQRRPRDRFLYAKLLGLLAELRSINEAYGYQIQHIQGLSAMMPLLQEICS", "test": "qHTS assay to identify small molecule agonists of the constitutive androstane receptor (CAR) signaling pathway (AID 1224839); further: nearly all actives have a fitted effect of over 15% in size;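 on activation: HepG2 cells stably carrying human CAR and a CYP2B6 luciferase reporter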", "settings": "HepG2 hCAR CYP2B6-luciferase, agonist mode, 24 h; series mostly up to 92.4 µM; activation: at the top concentration", "from_the_text": "National Center for Advancing Translational Sciences [NCATS] NIH Chemical Genomics Center [NCGC] U.S. Environmental Protection Agency [EPA] National Institutes of Environmental Health Sciences [NIEHS] National Toxicology Program [NTP] Assay overview: The constitutive androstane receptor (CAR) is a nuclear receptor which regulates multiple drug metabolizing enzymes (DMEs) and transporters. Activating CAR will generally increase the transcription and subsequent translation of CYP2B6 and CYP3A4. These two DMEs represent about 50% of the drug metabolizing potential in the body. […] Recently, there have also been studies performed indicating CARs role in energy metabolism and cancer therapy. Therefore, inducing CARs activity could have a potential effect on diabetes and cancer. Identifying environmental toxins and compounds which modulate CAR, through the use of the Tox21 10K compound collection, will be an important step in determining the toxicity and potential therapeutic effects these factors will have on the human body.\nAssay Protocol Summary: A double-stable (hCAR and CYP2B6-2.2kb) transfected cell line, derived from human hepatoma (HepG2) cells, was utilized for the duration of the quantitative high-throughput screens. The HepG2-CYP2B6-hCAR cells suspended in DMEM culture medium supplemented with 10% FBS, 5 ug/mL blasticidin, 0.5 mg/mL geneticin, 100 U/mL penicillin and 100 ug/mL streptomycin were dispensed at 2500 cells/4 uL/well in 1536-well white solid bottom plates using a Multidrop Combi. After the assay plates were incubated at 37 C/5% CO2 for 4 hrs, 23 nL of compounds at 15 concentrations (from 5-48 columns) or positive control (from 1 to 4 columns) were transferred to the assay plates using a Pintool station. One uL of PK11195, was added using a Flying Reagent Dispenser to generate a final concentration of 0.75 uM PK11195 inside each well. After a 24 hr incubation period at 37 C/5% CO2, four uL of ONE-Glo reagent was added into the assay plates using a Flying Reagent Dispenser. After a 30 min incubation period at room temperature, the luminescence intensity in the assay plates was measured using a ViewLux plate reader.", "values": [
      {"smiles": "CC(C)CCCCCCOC(=O)c1ccc(C(=O)OCCCCCCC(C)C)c(C(=O)OCCCCCCC(C)C)c1", "activation": "0.587% (inactive)"},
      {"smiles": "O=C(O)[C@@H]1[C@H]2C[C@H]3c4[nH]c5ccccc5c4CCN3C[C@@H]2CC[C@@H]1O", "activation": "0.346% [at 42.5 µM] (inactive)"},
      {"smiles": "Nc1ccc(C(=O)N2CC3CC(CN(Cc4ccccc4)C3)C2)cc1", "activation": "0.904% [at 42.5 µM] (inactive)"},
      {"smiles": "CCCCCOC(=O)c1ccc(O)cc1", "Potency": "55.1 µM (active)"},
      {"smiles": "CC1=CC(=O)/C(=C(/C)O)C(=O)O1", "activation": "-2.03% (inactive)"},
      {"smiles": "Oc1ccc(Cc2ccccc2)cc1", "Potency": "56.6 µM (active)"},
      {"smiles": "Cn1sccc1=O", "Potency": "inactive"},
      {"smiles": "Cc1ccc(O)c([C@H](CCN(C(C)C)C(C)C)c2ccccc2)c1", "activation": "-6.35% [at 42.5 µM] (inactive)"},
      {"smiles": "CCCCCCCCCCCCCCCC(=O)OC/C=C(C)/C=C/C=C(C)/C=C/C1=C(C)CCCC1(C)C", "activation": "0.416% (inactive)"},
      {"smiles": "CNCC[C@@H](Oc1ccccc1C)c1ccccc1", "activation": "-2.91% [at 42.5 µM] (inactive)"},
      {"smiles": "CN1CCC(=C2c3ccccc3CCc3sccc32)CC1", "activation": "-0.677% [at 42.5 µM] (inactive)"},
      {"smiles": "COC(Cc1ccccc1)OC", "activation": "-1.56% (inactive)"},
      {"smiles": "CCCCCc1ccc(N)cc1", "activation": "3.05% (inactive)"},
      {"smiles": "CCc1nn(C2CCCCC2)c2cc(C3(C#N)CCC(C(=O)O)CC3)ccc12", "note": "(stereo not given)", "activation": "0.127% (inactive)"},
      {"smiles": "N#Cc1cc2ccccc2c2ccccc12", "Potency": "27.4 µM (active)"},
      {"smiles": "CC(=O)/C(C)=C/C1C(C)=CCCC1(C)C", "note": "(stereo not given)", "activation": "-0.433% (inactive)"},
      {"smiles": "CCN(CC)C(C)CN1c2ccccc2Sc2ccccc21", "note": "(stereo not given)", "activation": "2.76% [at 42.5 µM] (inactive)"},
      {"smiles": "CCOC(=O)C1=C(C)NC(C)=C(C(=O)OC)C1c1cccc([N+](=O)[O-])c1", "note": "(stereo not given)", "activation": "-0.593% [at 42.5 µM] (inactive)"},
      {"smiles": "O=S1(=O)c2cccc3cccc(c23)N1CCCN1CCN(c2ccc(F)cc2)CC1", "Potency": "26.6 µM (active)"},
      {"smiles": "O=C=NC1CCC(CC2CCC(N=C=O)CC2)CC1", "note": "(stereo not given)", "activation": "-4.43% (inactive)"},
      {"smiles": "O=C(Cl)c1c(Cl)cccc1Cl", "activation": "0.969% (inactive)"},
      {"smiles": "CC(=O)[C@@]1(O)CC[C@H]2[C@@H]3C[C@H](C)C4=CC(=O)CC[C@]4(C)[C@H]3CC[C@@]21C", "Potency": "21.1 µM (active)"},
      {"smiles": "N[C@H]1C(O)O[C@H](CO)[C@H](O)[C@@H]1O", "note": "(stereo not given in full)", "activation": "-7.74% (inactive)"},
      {"smiles": "CC(C(=O)O)c1ccc(C(=O)c2ccccc2)s1", "note": "(stereo not given)", "Potency": "16.8 µM (active)"},
      {"smiles": "C=C(C)C(=O)OCCN(C)C", "activation": "-2.29% (inactive)"},
      {"smiles": "O=C1[C@H](CC[C@H](O)c2ccc(F)cc2)[C@@H](c2ccc(O)cc2)N1c1ccc(F)cc1", "activation": "-2.02% [at 42.5 µM] (inactive)"},
      {"smiles": "Cc1cc(NC(=O)C(=O)O)cc(C)c1Oc1ccc(O)c2c1CCC2", "activation": "9.72% (inactive)"},
      {"smiles": "C=C(C)C(=O)OC(C)C", "activation": "-0.994% (inactive)"},
      {"smiles": "CCCCCCCCCC(=O)OCC", "activation": "1.42% (inactive)"},
      {"smiles": "CC(=O)OCCc1ccccc1", "activation": "-0.608% (inactive)"},
      {"smiles": "O=C(C(=O)c1ccc(Br)cc1)c1ccc(Br)cc1", "activation": "2.8% [at 19 µM] (inactive)"},
      {"smiles": "C#CCOC(=O)[C@@H](C)Oc1ccc(Oc2ncc(Cl)cc2F)cc1", "activation": "4.05% (inactive)"},
      {"smiles": "CCN(CC)CCOC(=O)C1(c2ccccc2)CCCC1", "activation": "11.6% [at 42.5 µM] (inactive)"},
      {"smiles": "CNS(=O)(=O)Cc1ccc2[nH]cc(CCN(C)C)c2c1", "activation": "-2.18% [at 42.5 µM] (inactive)"},
      {"smiles": "CC(CN)CCCN", "note": "(stereo not given)", "activation": "3.72% (inactive)"},
      {"smiles": "CC(=O)c1ccc2c(c1)[C@H](NC(=O)c1ccc(F)cc1)[C@@H](O)C(C)(C)O2", "activation": "0.0405% (inactive)"},
      {"smiles": "NC(N)=NN=C(/C=C/c1ccc([N+](=O)[O-])o1)/C=C/c1ccc([N+](=O)[O-])o1", "activation": "-21.9% [at 42.5 µM] (inactive)"},
      {"smiles": "CC(C)(C)c1cc(CO)cc(C(C)(C)C)c1O", "Potency": "24.8 µM (active)"},
      {"smiles": "CC(=O)CC(=O)c1ccccc1", "activation": "-9.6% (inactive)"},
      {"smiles": "CN(C)CC[C@@H](c1ccc(Br)cc1)c1ccccn1", "activation": "-2.47% [at 42.5 µM] (inactive)"}
    ]}
  ]
}
